From paper PMC7862700, “An all-to-all approach to the identification of sequence-specific readers for epigenetic DNA modifications on cytosine” come the findings set out here.

Common to all, as to experiment: DAPPL (digital affinity profiling via proximity ligation, sequencing); 10 mM Tris-HCl pH 7.5, 50 mM NaCl, 1 mM DTT, 4% glycerol, room temperature, 30 min; GST-TFs on glutathione beads, 16-mer random dsDNA library, 0.1% formaldehyde crosslink after washing; high values mean tight binding
One assay concerns the target T1, FLI1 (Homo sapiens, UniProt Q01543 1-452).
T1 sequence: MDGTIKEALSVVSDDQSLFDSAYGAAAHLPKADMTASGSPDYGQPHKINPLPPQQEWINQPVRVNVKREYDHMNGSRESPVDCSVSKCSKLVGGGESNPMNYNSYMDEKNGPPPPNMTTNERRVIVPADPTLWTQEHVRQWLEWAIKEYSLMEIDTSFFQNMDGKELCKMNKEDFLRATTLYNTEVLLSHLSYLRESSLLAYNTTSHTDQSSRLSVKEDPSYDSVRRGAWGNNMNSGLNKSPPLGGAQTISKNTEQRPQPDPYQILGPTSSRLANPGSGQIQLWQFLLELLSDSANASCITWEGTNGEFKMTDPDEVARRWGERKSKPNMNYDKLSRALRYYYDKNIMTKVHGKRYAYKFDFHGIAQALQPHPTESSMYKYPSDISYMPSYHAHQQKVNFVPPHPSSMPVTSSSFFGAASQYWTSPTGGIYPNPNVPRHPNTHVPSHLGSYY
The following applies: protein: recombinant; tags: N-terminal GST; dsDNA, one strand shown. The gist of the method:
(§1)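 Binding signal is each hexamer's read frequency for a factor divided by its frequency in the tag-only sample. The factors were GST-fused human transcription factors from yeast, captured on glutathione beads, DNA-barcoded and pooled with that sample. Pools were incubated with 200 nmole of a random double-stranded 16-mer DNA library in Tris/NaCl/DTT/glycerol buffer at room temperature for 30 min, then washed, crosslinked with 0.1% formaldehyde, proximity-ligated with BsaI/T4 ligase (1 h, 37 °C), PCR-amplified and sequenced on an Illumina NextSeq500.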

The next assay addresses T2, ELK1 (Homo sapiens, UniProt P19419 1-428).
T2 sequence: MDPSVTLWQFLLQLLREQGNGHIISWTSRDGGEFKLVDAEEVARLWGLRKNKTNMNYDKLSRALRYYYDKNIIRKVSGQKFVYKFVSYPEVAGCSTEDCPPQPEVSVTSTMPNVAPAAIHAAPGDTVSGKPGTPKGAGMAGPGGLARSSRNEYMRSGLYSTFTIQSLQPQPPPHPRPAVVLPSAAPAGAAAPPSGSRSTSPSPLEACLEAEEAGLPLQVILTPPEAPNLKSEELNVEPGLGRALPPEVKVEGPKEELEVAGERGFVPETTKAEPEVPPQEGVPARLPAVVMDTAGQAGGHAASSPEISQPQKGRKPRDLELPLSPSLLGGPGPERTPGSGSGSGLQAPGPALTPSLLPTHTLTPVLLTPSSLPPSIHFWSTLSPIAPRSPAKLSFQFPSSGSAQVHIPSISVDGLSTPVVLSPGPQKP
The settings on record: protein: recombinant; tags: N-terminal GST; dsDNA, one strand shown. In outline: as §1

The target in a further assay is T3, GABPA (Homo sapiens, UniProt Q06546 1-454).
T3 sequence: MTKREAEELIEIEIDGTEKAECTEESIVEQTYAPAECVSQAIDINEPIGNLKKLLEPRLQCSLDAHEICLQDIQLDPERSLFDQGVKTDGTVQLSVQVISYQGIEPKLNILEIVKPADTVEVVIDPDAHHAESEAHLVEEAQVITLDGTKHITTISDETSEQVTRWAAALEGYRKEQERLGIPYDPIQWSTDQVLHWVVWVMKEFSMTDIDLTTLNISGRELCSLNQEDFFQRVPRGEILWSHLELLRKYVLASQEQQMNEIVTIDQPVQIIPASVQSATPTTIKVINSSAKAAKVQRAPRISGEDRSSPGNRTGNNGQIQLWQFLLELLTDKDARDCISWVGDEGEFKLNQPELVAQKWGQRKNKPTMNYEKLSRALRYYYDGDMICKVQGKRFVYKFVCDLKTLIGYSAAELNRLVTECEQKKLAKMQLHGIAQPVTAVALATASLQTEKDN
The following applies: protein: recombinant; tags: N-terminal GST; dsDNA, one strand shown. In outline:
as §1

Another assay addresses T4, ERG (Homo sapiens, UniProt P11308 1-479).
T4 sequence: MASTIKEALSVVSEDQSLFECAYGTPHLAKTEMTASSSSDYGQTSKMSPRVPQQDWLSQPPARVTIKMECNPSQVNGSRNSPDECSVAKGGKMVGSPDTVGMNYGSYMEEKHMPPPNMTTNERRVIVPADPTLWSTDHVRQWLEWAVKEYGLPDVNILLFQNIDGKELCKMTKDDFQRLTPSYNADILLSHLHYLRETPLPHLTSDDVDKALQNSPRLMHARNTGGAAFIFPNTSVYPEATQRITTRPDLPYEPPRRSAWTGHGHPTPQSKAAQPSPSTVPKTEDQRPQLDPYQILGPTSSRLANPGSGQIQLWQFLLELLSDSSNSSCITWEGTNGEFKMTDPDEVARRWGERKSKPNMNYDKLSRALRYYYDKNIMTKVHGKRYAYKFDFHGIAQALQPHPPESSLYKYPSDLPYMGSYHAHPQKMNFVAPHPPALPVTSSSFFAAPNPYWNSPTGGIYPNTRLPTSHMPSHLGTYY
The following applies: protein: recombinant; tags: N-terminal GST; dsDNA, one strand shown. The gist of the method:
as §1

For another assay, the target named is ELF1 (Homo sapiens, UniProt P32519 1-619). The following applies: protein: recombinant; tags: N-terminal GST; dsDNA, one strand shown. In outline: as §1
ELF1, sequence (P32519 whole entry): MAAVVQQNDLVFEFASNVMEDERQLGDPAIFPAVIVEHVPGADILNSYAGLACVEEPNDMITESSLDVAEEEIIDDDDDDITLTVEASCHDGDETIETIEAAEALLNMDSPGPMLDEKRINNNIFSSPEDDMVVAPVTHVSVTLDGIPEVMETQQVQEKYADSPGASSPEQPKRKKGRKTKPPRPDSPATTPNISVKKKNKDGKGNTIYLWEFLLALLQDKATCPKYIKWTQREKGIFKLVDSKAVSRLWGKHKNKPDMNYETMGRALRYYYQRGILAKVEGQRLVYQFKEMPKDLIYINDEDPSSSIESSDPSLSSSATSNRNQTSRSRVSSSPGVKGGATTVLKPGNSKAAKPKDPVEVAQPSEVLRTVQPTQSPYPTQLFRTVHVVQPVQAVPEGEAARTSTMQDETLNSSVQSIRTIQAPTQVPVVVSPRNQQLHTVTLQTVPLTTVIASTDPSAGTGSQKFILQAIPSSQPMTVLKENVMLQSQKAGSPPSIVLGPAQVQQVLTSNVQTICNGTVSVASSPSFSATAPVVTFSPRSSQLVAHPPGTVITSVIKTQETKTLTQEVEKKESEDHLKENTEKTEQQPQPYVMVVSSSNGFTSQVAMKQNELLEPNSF
The target of the next assay is T5, EHF (Homo sapiens, UniProt Q9NZC4 1-300).
T5 sequence: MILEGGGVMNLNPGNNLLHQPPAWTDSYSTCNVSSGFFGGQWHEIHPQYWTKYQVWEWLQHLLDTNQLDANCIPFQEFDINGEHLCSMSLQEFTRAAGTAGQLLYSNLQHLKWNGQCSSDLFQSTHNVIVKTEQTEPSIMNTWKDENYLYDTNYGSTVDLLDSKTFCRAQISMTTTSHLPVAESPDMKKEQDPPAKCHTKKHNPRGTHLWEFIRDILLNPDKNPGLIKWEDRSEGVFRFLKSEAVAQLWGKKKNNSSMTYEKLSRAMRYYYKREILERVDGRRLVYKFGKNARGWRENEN
The following applies: protein: recombinant; tags: N-terminal GST; dsDNA, one strand shown. In outline:
as §1

The target in a further assay is SPI1 (Homo sapiens, UniProt P17947 1-270). The settings on record: protein: recombinant; tags: N-terminal GST; dsDNA, one strand shown. The gist of the method:
as §1

For the next assay, the target named is SPIB (Homo sapiens, UniProt Q01892 1-262). The following applies: protein: recombinant; tags: N-terminal GST; dsDNA, one strand shown. The gist of the method:
as §1

The target of the next assay is T6, ELK3 (Homo sapiens, UniProt P41970 1-407).
T6 sequence: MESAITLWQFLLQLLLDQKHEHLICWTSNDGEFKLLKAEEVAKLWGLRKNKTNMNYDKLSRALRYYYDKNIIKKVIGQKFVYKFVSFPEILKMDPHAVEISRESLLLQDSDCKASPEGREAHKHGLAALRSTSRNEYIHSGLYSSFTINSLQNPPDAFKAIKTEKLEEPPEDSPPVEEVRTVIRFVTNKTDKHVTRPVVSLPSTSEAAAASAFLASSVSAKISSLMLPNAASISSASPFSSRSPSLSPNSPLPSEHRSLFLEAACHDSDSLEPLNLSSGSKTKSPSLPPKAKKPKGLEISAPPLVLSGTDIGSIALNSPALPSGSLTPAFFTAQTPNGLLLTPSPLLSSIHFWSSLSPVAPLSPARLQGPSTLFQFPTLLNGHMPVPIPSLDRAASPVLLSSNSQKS
The following applies: protein: recombinant; tags: N-terminal GST; dsDNA, one strand shown. In outline:
as §1

In the next assay the target is T7, FEV (Homo sapiens, UniProt Q99581 1-238).
T7 sequence: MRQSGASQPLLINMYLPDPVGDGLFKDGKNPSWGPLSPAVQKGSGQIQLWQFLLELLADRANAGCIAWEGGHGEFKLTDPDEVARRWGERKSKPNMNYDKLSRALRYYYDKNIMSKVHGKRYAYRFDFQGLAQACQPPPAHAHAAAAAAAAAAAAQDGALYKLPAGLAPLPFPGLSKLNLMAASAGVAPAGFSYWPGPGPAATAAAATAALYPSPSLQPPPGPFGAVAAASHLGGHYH
The following applies: protein: recombinant; tags: N-terminal GST; dsDNA, one strand shown. In outline: as §1

The next assay deals with ETV5 (Homo sapiens, UniProt P41161 1-510). The settings on record: protein: recombinant; tags: N-terminal GST; dsDNA, one strand shown. The gist of the method: as §1
ETV5, sequence (P41161 whole entry): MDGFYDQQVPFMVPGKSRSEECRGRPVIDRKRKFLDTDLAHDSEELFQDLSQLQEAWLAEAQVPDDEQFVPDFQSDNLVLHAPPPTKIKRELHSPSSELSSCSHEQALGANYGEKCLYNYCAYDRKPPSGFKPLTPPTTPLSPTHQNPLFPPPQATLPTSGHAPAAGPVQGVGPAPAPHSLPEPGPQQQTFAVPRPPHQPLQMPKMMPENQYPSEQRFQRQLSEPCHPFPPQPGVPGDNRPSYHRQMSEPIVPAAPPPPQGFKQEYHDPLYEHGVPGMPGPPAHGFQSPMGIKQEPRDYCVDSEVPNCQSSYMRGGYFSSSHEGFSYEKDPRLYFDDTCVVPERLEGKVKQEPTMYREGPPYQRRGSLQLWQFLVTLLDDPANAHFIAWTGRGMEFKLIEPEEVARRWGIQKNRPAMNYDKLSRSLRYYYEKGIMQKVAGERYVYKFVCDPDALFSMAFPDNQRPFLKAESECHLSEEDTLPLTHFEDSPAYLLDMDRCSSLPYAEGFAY
A further assay has as its target HSF1 (Homo sapiens, UniProt Q00613 1-529). The settings on record: protein: recombinant; tags: N-terminal GST; chain copies: 3; dsDNA, one strand shown. The gist of the method: as §1
The target of another assay is T8, SPIC (Homo sapiens, UniProt Q8N5J4 1-248).
T8 sequence: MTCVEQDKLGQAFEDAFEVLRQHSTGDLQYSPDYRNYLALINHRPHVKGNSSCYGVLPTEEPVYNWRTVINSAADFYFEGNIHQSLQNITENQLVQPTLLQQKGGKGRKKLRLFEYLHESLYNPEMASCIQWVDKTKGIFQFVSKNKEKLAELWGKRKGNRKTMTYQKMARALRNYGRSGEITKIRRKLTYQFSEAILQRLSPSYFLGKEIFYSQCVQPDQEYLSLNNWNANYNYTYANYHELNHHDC
The settings on record: protein: recombinant; tags: N-terminal GST; dsDNA, one strand shown. The gist of the method:
as §1

Another assay concerns the target ELF4 (Homo sapiens, UniProt Q99607 1-663). The following applies: protein: recombinant; tags: N-terminal GST; dsDNA, one strand shown. The gist of the method:
as §1

The target of another assay is T9, ELK4 (Homo sapiens, UniProt P28324-2 1-405).
T9 sequence: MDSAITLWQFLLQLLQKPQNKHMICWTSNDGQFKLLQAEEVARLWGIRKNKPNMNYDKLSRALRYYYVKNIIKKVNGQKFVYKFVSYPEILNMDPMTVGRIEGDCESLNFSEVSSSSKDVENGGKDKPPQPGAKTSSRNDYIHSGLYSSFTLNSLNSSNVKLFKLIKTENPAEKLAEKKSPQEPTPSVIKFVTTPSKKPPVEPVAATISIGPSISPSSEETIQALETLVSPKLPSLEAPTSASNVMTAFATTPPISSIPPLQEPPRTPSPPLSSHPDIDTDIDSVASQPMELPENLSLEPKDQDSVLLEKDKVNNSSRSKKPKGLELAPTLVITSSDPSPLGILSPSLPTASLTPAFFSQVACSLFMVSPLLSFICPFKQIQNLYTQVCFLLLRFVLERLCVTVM
The following applies: protein: recombinant; tags: N-terminal GST; dsDNA, one strand shown. In outline:
as §1

The next assay deals with T10, ETV2 (Homo sapiens, UniProt O00321 1-342).
T10 sequence: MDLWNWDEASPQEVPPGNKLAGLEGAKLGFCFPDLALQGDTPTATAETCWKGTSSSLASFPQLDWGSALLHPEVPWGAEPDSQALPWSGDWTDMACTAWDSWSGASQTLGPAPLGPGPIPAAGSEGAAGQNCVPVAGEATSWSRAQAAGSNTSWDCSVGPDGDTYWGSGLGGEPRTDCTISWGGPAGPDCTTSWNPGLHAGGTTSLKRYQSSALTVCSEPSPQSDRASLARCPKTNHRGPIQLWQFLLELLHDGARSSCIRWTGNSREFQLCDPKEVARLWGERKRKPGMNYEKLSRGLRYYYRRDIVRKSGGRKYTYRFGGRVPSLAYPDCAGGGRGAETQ
The settings on record: protein: recombinant; tags: N-terminal GST; dsDNA, one strand shown. In outline: as §1

For a further assay, the target named is T11, ELF3 (Homo sapiens, UniProt P78545 1-371).
T11 sequence: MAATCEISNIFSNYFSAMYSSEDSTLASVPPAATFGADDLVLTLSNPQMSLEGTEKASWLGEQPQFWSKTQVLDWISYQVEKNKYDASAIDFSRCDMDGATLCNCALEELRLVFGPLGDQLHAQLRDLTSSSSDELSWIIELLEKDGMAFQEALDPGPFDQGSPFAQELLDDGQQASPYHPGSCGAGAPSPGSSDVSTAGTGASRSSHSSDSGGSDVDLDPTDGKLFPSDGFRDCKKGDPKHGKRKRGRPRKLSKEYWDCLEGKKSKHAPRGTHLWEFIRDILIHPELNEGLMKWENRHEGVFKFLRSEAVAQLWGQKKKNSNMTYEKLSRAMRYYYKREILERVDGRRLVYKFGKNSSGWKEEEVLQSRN
The settings on record: protein: recombinant; tags: N-terminal GST; dsDNA, one strand shown. In outline: as §1

The next assay has as its target CRX (Homo sapiens, UniProt O43186 1-299). The following applies: protein: recombinant; tags: N-terminal GST; dsDNA, one strand shown. In outline:
as §1

The next assay addresses ETV1 (Homo sapiens, UniProt P50549 1-477). The following applies: protein: recombinant; tags: N-terminal GST; dsDNA, one strand shown. In outline: as §1

ETV1, sequence (P50549 whole entry): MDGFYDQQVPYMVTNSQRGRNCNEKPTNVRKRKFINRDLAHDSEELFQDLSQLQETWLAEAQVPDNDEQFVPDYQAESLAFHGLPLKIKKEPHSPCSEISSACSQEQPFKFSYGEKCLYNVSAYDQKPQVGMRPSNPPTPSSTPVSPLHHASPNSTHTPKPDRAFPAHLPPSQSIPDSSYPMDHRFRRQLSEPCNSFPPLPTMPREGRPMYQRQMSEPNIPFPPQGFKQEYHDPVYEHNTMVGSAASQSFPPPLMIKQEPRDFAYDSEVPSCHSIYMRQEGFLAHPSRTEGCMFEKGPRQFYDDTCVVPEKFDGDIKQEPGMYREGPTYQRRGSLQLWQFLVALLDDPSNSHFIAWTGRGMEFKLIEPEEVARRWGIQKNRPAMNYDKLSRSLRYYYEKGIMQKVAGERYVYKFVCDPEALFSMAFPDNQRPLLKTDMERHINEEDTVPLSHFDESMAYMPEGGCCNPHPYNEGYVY
HSF1, sequence (Q00613 whole entry): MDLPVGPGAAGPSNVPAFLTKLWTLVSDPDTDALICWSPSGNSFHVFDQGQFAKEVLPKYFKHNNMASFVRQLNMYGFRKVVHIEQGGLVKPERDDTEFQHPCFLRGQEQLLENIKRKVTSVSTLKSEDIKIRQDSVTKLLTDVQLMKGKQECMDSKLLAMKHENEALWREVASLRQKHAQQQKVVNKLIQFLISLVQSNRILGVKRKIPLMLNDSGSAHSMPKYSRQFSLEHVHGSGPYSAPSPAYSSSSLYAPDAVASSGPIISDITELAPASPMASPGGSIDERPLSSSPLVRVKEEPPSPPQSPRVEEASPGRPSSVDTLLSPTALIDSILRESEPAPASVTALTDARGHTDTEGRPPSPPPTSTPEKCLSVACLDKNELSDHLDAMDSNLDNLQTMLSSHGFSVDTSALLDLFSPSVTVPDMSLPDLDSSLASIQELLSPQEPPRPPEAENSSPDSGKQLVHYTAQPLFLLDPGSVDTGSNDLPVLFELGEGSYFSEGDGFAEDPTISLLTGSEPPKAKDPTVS
CRX, sequence (O43186 whole entry): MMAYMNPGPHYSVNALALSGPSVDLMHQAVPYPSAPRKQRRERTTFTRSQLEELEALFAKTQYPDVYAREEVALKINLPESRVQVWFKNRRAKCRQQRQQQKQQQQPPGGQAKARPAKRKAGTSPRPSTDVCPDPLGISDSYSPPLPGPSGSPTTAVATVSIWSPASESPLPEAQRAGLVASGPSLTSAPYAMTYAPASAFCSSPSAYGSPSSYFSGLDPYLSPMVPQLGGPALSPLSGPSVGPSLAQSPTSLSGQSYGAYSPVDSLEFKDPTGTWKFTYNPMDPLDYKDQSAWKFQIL
SPIB, sequence (Q01892 whole entry): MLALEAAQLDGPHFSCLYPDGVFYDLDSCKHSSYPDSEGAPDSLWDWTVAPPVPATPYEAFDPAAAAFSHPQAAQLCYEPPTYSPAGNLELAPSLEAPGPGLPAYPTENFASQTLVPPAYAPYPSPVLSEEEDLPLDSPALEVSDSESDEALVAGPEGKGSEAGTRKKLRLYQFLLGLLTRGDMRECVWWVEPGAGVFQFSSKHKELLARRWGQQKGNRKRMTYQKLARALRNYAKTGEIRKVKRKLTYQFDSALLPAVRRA
ELF4, sequence (Q99607 whole entry): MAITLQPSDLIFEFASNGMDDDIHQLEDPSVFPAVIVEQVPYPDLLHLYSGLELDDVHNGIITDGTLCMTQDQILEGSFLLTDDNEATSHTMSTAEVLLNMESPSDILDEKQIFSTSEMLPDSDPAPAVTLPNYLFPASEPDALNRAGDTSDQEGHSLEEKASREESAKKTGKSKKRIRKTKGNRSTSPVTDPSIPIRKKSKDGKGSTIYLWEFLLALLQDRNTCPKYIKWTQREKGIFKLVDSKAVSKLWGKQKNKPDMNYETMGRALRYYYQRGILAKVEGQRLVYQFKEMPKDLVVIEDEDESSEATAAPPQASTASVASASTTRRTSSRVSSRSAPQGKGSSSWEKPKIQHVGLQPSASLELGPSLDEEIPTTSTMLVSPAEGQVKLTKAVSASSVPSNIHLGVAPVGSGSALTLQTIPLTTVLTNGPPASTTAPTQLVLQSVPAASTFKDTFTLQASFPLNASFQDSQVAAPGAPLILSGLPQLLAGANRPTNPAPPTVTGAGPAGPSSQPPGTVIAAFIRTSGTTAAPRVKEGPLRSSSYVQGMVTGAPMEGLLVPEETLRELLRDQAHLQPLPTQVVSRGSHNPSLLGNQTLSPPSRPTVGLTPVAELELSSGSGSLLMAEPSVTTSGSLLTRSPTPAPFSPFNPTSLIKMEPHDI

In the case of TCATCA, the binding signal is 1.18 fold enrichment (6-mer frequency, TF over GST control) with FLI1; 1.16 fold enrichment (6-mer frequency, TF over GST control) with ELK1; 1.17 fold enrichment (6-mer frequency, TF over GST control) in the assay with GABPA; 1.13 fold enrichment (6-mer frequency, TF over GST control) with ERG; 1.14 fold enrichment (6-mer frequency, TF over GST control) with ELF1; 1.09 fold enrichment (6-mer frequency, TF over GST control) with EHF. In addition, the binding signal is 1.1 fold enrichment (6-mer frequency, TF over GST control) in the assay with SPI1; 1.14 fold enrichment (6-mer frequency, TF over GST control) in the assay with SPIB; 1.18 fold enrichment (6-mer frequency, TF over GST control) in the assay with ELK3; 1.12 fold enrichment (6-mer frequency, TF over GST control) in the assay with FEV; 1.09 fold enrichment (6-mer frequency, TF over GST control) with ETV5; 1.06 fold enrichment (6-mer frequency, TF over GST control) with HSF1. In addition, the binding signal was 1.16 fold enrichment (6-mer frequency, TF over GST control) in the assay with SPIC; 1.18 fold enrichment (6-mer frequency, TF over GST control) in the assay with ELF4; 1.26 fold enrichment (6-mer frequency, TF over GST control) with ELK4; 1.07 fold enrichment (6-mer frequency, TF over GST control) in the assay with ETV2; 1.07 fold enrichment (6-mer frequency, TF over GST control) with ELF3; 1.07 fold enrichment (6-mer frequency, TF over GST control) with CRX. For the same sequence, the binding signal with ETV1 was 1.06 fold enrichment (6-mer frequency, TF over GST control).
